TMEM16A inh = inhibitors of mouse TMEM16A calcium-activated chloride channel | 310,000 tested, 1.2% active | normalized B-score (activity score, 25-100; higher = stronger inhibition) at 10 µM | HEK293 TMEM16A/YFP iodide influx fluorescence, ionomycin | Q8BHY3;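 active means ratio plate-corrected score three or more library SD toward inhibition, starting fluorescence score within five deviations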;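 further: score derived from kinetic fluorescence span divided by baseline fluorescence per well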
HDAC3 inhib = inhibitors of human histone deacetylase 3; O15379; recombinant HDAC3, fluorogenic peptide/trypsin coupled, fluorescence; 320,000 tested, 0.15% active; inhibition, % at 8.3 µM; in the data active means inhibition above about 26%, passing the limit was not always enough
TMEM16A act = activators or potentiators of mouse TMEM16A chloride channel; HEK293 TMEM16A/YFP-H148Q/I152L, iodide quench fluorescence; stronger effect = lower value; B-score at 10 µM; 340,000 tested, 0.3% active; AID 623877;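 active means fluorescence-ratio B-score plate-corrected deviation score at least 3 library SD below zero, with starting fluorescence score within 5 deviations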;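 further: channel opened by trigger with iodide after compound preincubation; score built on the fluorescence ratio of max minus min over baseline; more negative score means more quench and so TMEM16A activation or potentiation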
CHT allo act = human CHT allosteric activation. CHT-expressing cells, membrane potential dye, choline EC20; stronger effect = higher value; LV-AA mutant CHT in HEK293 cells. AID 488977. Q9GZV3. 310,000 tested, 0.49% active. B-score at 10 µM;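 active means initial fluorescence not abnormally high and integrated response B-score, plate-corrected, over 3 SD above library mean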
Target sequence (Q9GZV3 whole entry, looked up): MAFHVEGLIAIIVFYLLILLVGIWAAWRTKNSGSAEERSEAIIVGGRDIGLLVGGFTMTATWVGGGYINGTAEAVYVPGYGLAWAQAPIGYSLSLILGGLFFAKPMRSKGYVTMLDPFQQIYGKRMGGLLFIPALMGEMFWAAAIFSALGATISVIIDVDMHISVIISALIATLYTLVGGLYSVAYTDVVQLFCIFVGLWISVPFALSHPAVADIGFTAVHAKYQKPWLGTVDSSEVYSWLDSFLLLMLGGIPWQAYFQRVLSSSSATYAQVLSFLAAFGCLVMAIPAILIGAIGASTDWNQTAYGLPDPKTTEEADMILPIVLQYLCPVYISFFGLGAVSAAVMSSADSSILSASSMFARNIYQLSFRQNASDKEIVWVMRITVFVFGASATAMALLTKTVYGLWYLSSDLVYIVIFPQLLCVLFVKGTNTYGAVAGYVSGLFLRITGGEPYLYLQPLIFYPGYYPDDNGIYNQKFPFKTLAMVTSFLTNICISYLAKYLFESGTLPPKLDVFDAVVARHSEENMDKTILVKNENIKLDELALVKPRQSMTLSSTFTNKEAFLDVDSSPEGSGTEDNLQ
PHOSPHO1 inh = blocks human PHOSPHO1 phosphatase activity; recombinant PHOSPHO1, absorbance phosphatase assay; inhibition, % at 13.3 µM; 290,000 tested, 1.1% active; AID 1565; in the data active means inhibition above about 60%
CHT inh = inhibits the human high affinity choline transporter; CHT-expressing cells, membrane potential dye, choline response; stronger effect = lower value; Q9GZV3; 310,000 tested, 0.86% active; B-score at 10 µM;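 active means B-score over 3 SD under the library average, and starting fluorescence ratio not unusually high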;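 further: choline stimulus applied at its EC90 after an EC20 pre-addition; B-score computed on integrated fluorescence ratio after choline addition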
TMEM16A reconf = re-confirmation of mouse TMEM16A chloride channel inhibitors | 2,300 tested, 39% active | HEK293 TMEM16A/YFP-H148Q, iodide quench fluorescence; ionomycin added to raise cell calcium | shares compounds with TMEM16A inh | inhibition, % at 10 µM;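 active means mean duplicate percent inhibition, scaled so buffer wells are 0 and the reference blocker 100, over three buffer SD above buffer mean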
TMEM16A Ca cntr = calcium mobilization counter-screen hit for TMEM16A inhibitor series; shares compounds with TMEM16A inh; TMEM16A/YFP HEK293, Fluo4 calcium mobilization; calcium response (% of ionomycin), % at 10 µM; 2,300 tested, 2% active;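 active means duplicate-averaged calcium signal over 20% of the ionomycin maximum, relative to buffer baseline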;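 further: each well's signal is peak minus trough fluorescence divided by its pre-addition baseline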
Parental YFP cnt = acts in parental YFP-HEK293 cells lacking TMEM16A, counter-screen. shares compounds with TMEM16A inh. iodide YFP quench, ionomycin. YFP ratio F(max-min)/F0 at 10 µM. 2,300 tested, under 10 active. AID 652233;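 active means yellow fluorescent protein signal ratio exceeding the buffer control mean by over 5 SD of those controls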;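 further: ratio is mean of duplicate wells from kinetic YFP trace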
ClC-1 inh = rat ClC-1 inhibition, TMEM16A specificity screen; AID 652236; ratio percent, % at 10 µM; 2,300 tested, under 10 active; shares compounds with TMEM16A inh; CHO ClC-1-YFP, iodide influx fluorescence quench; iodide control reads 0, buffer control 100;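 active means duplicate-mean ratio percent above the mean of iodide-only control wells, which defines zero, plus 5 of their SD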;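 further: higher percent means stronger block of ClC-1 iodide influx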
Large screens that a line does not name were inactive (follow-up assays come after a bar, where shown). Most compounds without a hit are left out; they make up all but 3.2% or so of the library.

Cc1c(C(=O)CN2CCSCC2)c2ccccc2n1C	none
CC(c1ccco1)N(C(=O)CSc1ccc(Br)cc1)c1ccccn1 (centres undefined)	TMEM16A inh 100 | TMEM16A reconf 18% | TMEM16A Ca cntr inactive | Parental YFP cnt inactive | ClC-1 inh inactive
COc1ccc(Cn2c(=O)[nH]c3cc(C(=O)N4CCN(Cc5ccccc5)CC4)ccc3c2=O)cc1	TMEM16A inh 25 | TMEM16A reconf inactive | TMEM16A Ca cntr inactive | Parental YFP cnt inactive | ClC-1 inh inactive
CCOC(=O)c1ccc(NC(=O)c2cc(S(=O)(=O)N3CCOCC3)ccc2O)cc1	TMEM16A inh 25 | TMEM16A reconf 37% | TMEM16A Ca cntr inactive | Parental YFP cnt inactive | ClC-1 inh inactive
O=c1ccn(Cc2ccccc2)c(SCc2ccccc2)n1	none (no result: TMEM16A inh, HDAC3 inhib, CHT allo act, PHOSPHO1 inh, CHT inh)
CCOC(=O)c1c(NC(=O)CSc2nnc(-c3ccco3)o2)sc(C)c1C	none
O=C(Nc1nc(-c2ccccn2)cs1)C1COc2ccccc2O1 (centres undefined)	none
CCC(C)N(C(=O)CSc1nnc(-c2cccs2)n1C1CC1)C1CCS(=O)(=O)C1 (centres undefined)	none (no result: TMEM16A inh, HDAC3 inhib, CHT allo act, PHOSPHO1 inh, CHT inh)
Cc1ccc2[nH]c3c(NCc4ccco4)ncnc3c2c1	TMEM16A inh 25 | TMEM16A reconf 22.0% | TMEM16A Ca cntr inactive | Parental YFP cnt inactive | ClC-1 inh inactive
COc1cccc(CN2CCN(C(=O)C3CCC(=O)N(C4CCCC4)C3)CC2)c1 (centres undefined)	none
COC(=O)Cc1nnc(NC(=O)C(C)C)s1	TMEM16A inh 25 | TMEM16A reconf inactive | TMEM16A Ca cntr inactive | Parental YFP cnt inactive | ClC-1 inh inactive
Fc1ccc(-c2cc(C(F)(F)C(F)F)[nH]n2)cc1	TMEM16A inh 100 | TMEM16A reconf 54% | TMEM16A Ca cntr inactive | Parental YFP cnt inactive | ClC-1 inh inactive
CCCCCOC(=O)C1C(c2ccccc2)C(C(=O)O)C1c1ccccc1 (centres undefined)	TMEM16A inh 25 | TMEM16A reconf inactive | TMEM16A Ca cntr inactive | Parental YFP cnt inactive | ClC-1 inh inactive
Cn1c(CN2CCCCC2)nc2cc(NC(=O)c3ccc(Cl)cc3)ccc21	TMEM16A inh 100 | TMEM16A reconf 23% | TMEM16A Ca cntr inactive | Parental YFP cnt inactive | ClC-1 inh inactive
Nc1c(C(=O)CSc2nncn2-c2ccccc2)c(=O)[nH]c(=O)n1C1CC1	HDAC3 inhib inconclusive (no result: TMEM16A inh, CHT allo act, PHOSPHO1 inh, CHT inh)
CC(C)Cc1ccc(C(C)C(=O)Nc2cccnc2)cc1 (centres undefined)	TMEM16A inh 25 | TMEM16A reconf 52.5% | TMEM16A Ca cntr inactive | Parental YFP cnt inactive | ClC-1 inh inactive
COc1cc(/C=N/NC(=O)c2ccncc2)ccc1Oc1ccc([N+](=O)[O-])cn1	none
CCN(CC)S(=O)(=O)c1cc(-c2nnc(-c3ccc(Br)cc3)o2)ccc1Cl	TMEM16A inh 25 | TMEM16A reconf inactive | TMEM16A Ca cntr inactive | Parental YFP cnt inactive | ClC-1 inh inactive
FC(F)C(F)(F)c1cc(-c2ccc(Cl)cc2)n[nH]1	TMEM16A inh 100 | TMEM16A reconf 97% | TMEM16A Ca cntr inactive | Parental YFP cnt inactive | ClC-1 inh inactive
COc1ccc(CNC(=O)COc2cccnc2[N+](=O)[O-])cc1OC	none (no result: TMEM16A act)
Cc1cc(C)c(S(=O)(=O)NCc2ccncc2)c(C)c1	TMEM16A inh 100 | TMEM16A reconf 30% | TMEM16A Ca cntr inactive | Parental YFP cnt inactive | ClC-1 inh inactive
COC(=O)c1ccc(-c2noc(CN(C)Cc3ccncc3C)n2)cc1	TMEM16A inh 25 | TMEM16A reconf inactive | TMEM16A Ca cntr inactive | Parental YFP cnt inactive | ClC-1 inh inactive
Cc1ccc(NC(=O)CSCC(=O)Nc2cccc(S(=O)(=O)N3CCCCCC3)c2)cc1	none (no result: TMEM16A inh, CHT allo act, PHOSPHO1 inh, CHT inh)
Cc1cc(/C=N/NC(=O)c2c(Br)cnn2C)c(C)n1-c1cccc(Br)c1	none
COCCn1c(SCc2csc(-c3ccccc3)n2)nc2ccccc21	TMEM16A inh 100 | TMEM16A reconf 24% | TMEM16A Ca cntr inactive | Parental YFP cnt inactive | ClC-1 inh inactive
CC(C)Cn1cnc2c(c1=N)C(c1ccccc1)C1=C(CC(C)(C)CC1=O)O2 (centres undefined)	none
FC(F)(F)c1cccc(NC(=S)NCc2ccccn2)c1	none
COc1ccc(-c2onc(C)c2-c2cnn(-c3ccccc3)c2)c(O)c1	none
Cc1cccc(-c2nnc(NC(=O)c3ccc(N4C(=O)CCC4=O)cc3)s2)c1	none | TMEM16A reconf inactive | TMEM16A Ca cntr inactive | Parental YFP cnt inactive | ClC-1 inh inactive
Cc1cc(=O)n2c3ccccc3n(CC(O)CN3CCC(C)CC3)c2c1C#N (centres undefined)	none (no result: TMEM16A inh, HDAC3 inhib, CHT allo act, CHT inh)
NC(=O)NC(=O)COC(=O)CCCc1c[nH]c2ccccc12	TMEM16A inh 100 | TMEM16A reconf inactive | TMEM16A Ca cntr inactive | Parental YFP cnt inactive | ClC-1 inh inactive
C/C(O)=c1/ccc2cccc3nc(C)nc1c23	none | TMEM16A reconf inactive | TMEM16A Ca cntr 102% | Parental YFP cnt inactive | ClC-1 inh inactive
COc1ccccc1CC(NC(C)=O)C(=O)NC1CCN(S(=O)(=O)c2ccccc2)CC1 (centres undefined)	none (no result: TMEM16A inh, HDAC3 inhib, CHT allo act, CHT inh)
Cn1c(SCC(=O)NC2CCCCC2)nnc1-c1ccncc1	none
CCN(CC)S(=O)(=O)c1cc(C(=O)Nc2ccncc2)ccc1Cl	TMEM16A inh 100 | TMEM16A reconf inactive | TMEM16A Ca cntr inactive | Parental YFP cnt inactive | ClC-1 inh inactive
COc1ccc(CN2C(=O)c3ccccc3C(/C=N\OCc3ccc(C)cc3)C2=O)cc1 (centres undefined)	none | TMEM16A reconf 26% | TMEM16A Ca cntr inactive | Parental YFP cnt inactive | ClC-1 inh inactive
CCc1nn2c(=O)cc(COc3ccc(NC(=O)c4ccco4)cc3)nc2s1	none
c1ccc2c(c1)oc1c(Nc3ccc4c(c3)OCCO4)ncnc12	TMEM16A inh 25 | TMEM16A reconf inactive | TMEM16A Ca cntr inactive | Parental YFP cnt inactive | ClC-1 inh inactive
CCc1nccn1S(=O)(=O)c1cc(C)c(OC)cc1C	none
COc1ccc(C(=O)CSc2nnc(-c3ccco3)n2CC2CCCO2)cc1 (centres undefined)	none
O=C(/C=C/c1ccc2c(c1)S(=O)(=O)N(Cc1ccccc1)[C@H]2CC(=O)N1CCOCC1)N1CCOCC1	none (no result: TMEM16A inh, CHT allo act, PHOSPHO1 inh, CHT inh)
